The record followed here is PubChem BioAssay (NCATS).

Inconclusive results are not listed. Unmarked numbers belong to inactive results. The source made the active and inactive calls. The call rests on the fitted dose curve; in most records, active means well fitted inhibition curve with a large enough effect; inconclusive means small, poorly fitted or top-dose-only effect; inactive means flat fitted curve, though single readings scatter.
Potency means the concentration at half of the fitted maximal effect.

The test system of the experiment is CP297. As to the kind of experiment: qHTS profiling for inhibitors of Plasmodium falciparum proliferation (AID 504749). Further: nearly all actives have a fitted effect of over 60% in size.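 On activity, negative = inhibition: 0% = DMSO vehicle and full inhibition = artemisinin control.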 The following applies: P. falciparum in erythrocytes, SYBR Green DNA, 72 h; series mostly up to 28.7 µM; activity, negative = inhibition: at the top concentration. In short, it runs like this: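 Readout was DNA-dye fluorescence from lysed cultures, ex 485/em 535 nm. Parasitized red cells had grown 72 h with compound; data scaled between 0.29 uM artemisinin and DMSO wells and corrected using vehicle-only plates.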
On to `COC(=O)Nc1nc2ccc(C(=O)c3ccccc3)cc2[nH]1`, for which the “activity, negative = inhibition” value is -20.5% [at 12.8 µM].
On the same count and under the same terms, the figure for `CCOC(=O)c1ccc(C#Cc2ccc3c(c2)C(C)(C)CCS3)nc1` is -8.13%; for `CCn1cc(C(=O)O)c(=O)c2cc(F)c(N3CCNCC3)nc21` it is -5.17% [at 12.8 µM].
Turning to `O=c1oc2c(O)c(O)cc3c(=O)oc4c(O)c(O)cc1c4c23`, the Potency was 1.51 µM (active).
Still for that read-out and setting: the figure for `CC(N)C12CC3CC(CC(C3)C1)C2` (centres undefined) is 7.57 µM (active).
Turning to `COc1ccc(C(=O)CC(=O)c2ccc(C(C)(C)C)cc2)cc1`, the “activity, negative = inhibition” value is -7.99%.
The same measure, in the same setting: next, `CCC(C)(C)c1ccc(CC(C)CN2C[C@@H](C)O[C@@H](C)C2)cc1` (some centres undefined): 2%; `NC(=O)N1c2ccccc2CC(=O)c2ccccc21`: -22.1%.
As to `CNC(=O)c1cc(Oc2ccc(NC(=O)Nc3ccc(Cl)c(C(F)(F)F)c3)cc2)ccn1`, the Potency was 9.53 µM (active).
With `N[C@@H](Cc1ccc(O)c(O)c1)C(=O)O`, the “activity, negative = inhibition” value is -2.3%.
As to `COc1cc([C@@H]2c3cc4c(cc3[C@H](O)[C@H]3COC(=O)[C@H]23)OCO4)cc(OC)c1OC`, the Potency was 15.1 µM (active).
For `CC1=CC(=O)c2ccccc2C1=O`, the “activity, negative = inhibition” value is -2.47%.
Still for that read-out and setting: the figure for `CN(Cc1cc(Br)cc(Br)c1N)C1CCCCC1` is -4.55%.
The same measure, in the same setting: the figure for `CCn1cc(C(=O)O)c(=O)c2cc(F)c(N3CCN(C)CC3)cc21` is -18.9%.
